# ChEMBL document CHEMBL3988442, “University of Dundee, Small-Polar-MMV Screening Library” (2021)
# In all, about 69,000 compounds went through this assay and about 1,000 (1.4%) showed an effect of 50% or more. What follows is part of a selection rich in strong results, with near analogues and random picks from the rest.
# Tested on: Leishmania donovani
# Assay: Leishmania intramacrophage assay
# Assay type: functional, organism-based
# Set-up: scale not given: in the data most compounds retested in dose-response had high values
structure (smiles),measurement,setting,value
CC(C)c1nc(-c2cc(C(=O)N3CCN(C)CC3)c3ccccn23)cs1.O=C(O)C(F)(F)F,Percent Effect,"30.3 µM, […]",16.88%
CC(C)c1nc(-c2cc(C(=O)NCCCO)c3ccccn23)cs1,Percent Effect,"30.3 µM, […]",30%
Cc1nc(-c2cc(C(=O)NCCN3CCOCC3)c3ccccn23)cs1.O=C(O)C(F)(F)F,Percent Effect,"30.3 µM, […]",-52.36%
CC(C)c1nc(-c2cc(C(=O)NCCN(C)C)c3ccccn23)cs1.O=C(O)C(F)(F)F,Percent Effect,"30.3 µM, […]",74.71%
CC(C)c1nc(-c2cc(C(=O)O)c3ccccn23)cs1,Percent Effect,"30.3 µM, […]",-0.8279%
Cc1cnc(CNc2ccc(C(=O)NCc3ccco3)cc2C)o1,Percent Effect,"30.3 µM, […]",-20.82%
O=C(O)C(F)(F)F.c1cc(CNCC2Cn3nncc3CO2)co1 (stereo not drawn),Percent Effect,"30.3 µM, […]",20.1%
CCCn1nnnc1COC(=O)C1COc2ccc(Cl)cc2C1 (stereo not drawn),Percent Effect,"30.3 µM, […]",-4.057%
O=C(NCC1(c2cccc(F)c2)CC1)N1CCC2(CCOC2)C1 (stereo not drawn),Percent Effect,"30.3 µM, […]",-5.939%
CC1(C)OC(=O)N(CC(=O)N2CCC(c3ccccc3Cl)C2)C1=O (stereo not drawn),Percent Effect,"30.3 µM, […]",16.86%
CC(=O)N1CCC(Cc2cnc(C(=O)N3CCCC3)cn2)C1 (stereo not drawn),Percent Effect,"30.3 µM, […]",-5.476%
CCOCc1ccccc1CNc1ccc2nncn2n1,Percent Effect,"30.3 µM, […]",18.04%
CCn1ncc(Nc2[nH]cnc3nc(C)nc2-3)c1C,Percent Effect,"30.3 µM, […]",-7.482%
CCn1ncc(Nc2[nH]cnc3nncc2-3)c1C,Percent Effect,"30.3 µM, […]",61.85%
CCn1ncc(CNc2[nH]cnc3nncc2-3)c1C,Percent Effect,"30.3 µM, […]",46.44%
N#Cc1c(F)cccc1N1CCCC(C(=O)Nc2nccs2)C1 (stereo not drawn),Percent Effect,"30.3 µM, […]",38.57%
CN(c1ccc(CNC(=O)c2ccc(O)nc2)cc1)C1CCCCC1,Percent Effect,"30.3 µM, […]",57.37%
CN(c1ccc(CNC(=O)c2c[nH]c(=O)c(Cl)c2)cc1)C1CCCCC1,Percent Effect,"30.3 µM, […]",30.08%
Cc1ccc(C(=O)NCc2ccc(N(C)C)cc2)cn1,Percent Effect,"30.3 µM, […]",1.485%
CNC(=O)c1cc(C)n(-c2ccccc2)n1,Percent Effect,"30.3 µM, […]",21.3%
CC(=O)N(Cc1ncc(C)o1)C1CCN(Cc2ccncc2Cl)C1 (stereo not drawn),Percent Effect,"30 µM, 30.03 µM",31.13%
Cc1nnc(CN(C)C2CCN(Cc3nc4ccccc4n3C)C2)o1 (stereo not drawn),Percent Effect,30 µM,31.75%
CC(=O)N(Cc1ncc(C)o1)C1CCN(Cc2cccc(C#N)c2)C1 (stereo not drawn),Percent Effect,"30 µM, 30.03 µM",6.646%
Cc1cnc(CN(C)C2CCN(Cc3nc4ccccc4o3)C2)o1 (stereo not drawn),Percent Effect,30 µM,8.725%
Cc1cnc(CN(C)C2CCN(Cc3nc4ccccc4n3C)C2)o1 (stereo not drawn),Percent Effect,"30 µM, 30.03 µM",57.21%
O=C(c1ccccc1O)N1CCn2c(nnc2C(F)(F)F)C1,Percent Effect,"30.3 µM, […]",-5.557%
CCN(CC)Cc1cc(=O)n2c(n1)CN(C(=O)c1ccc[nH]1)CCC2,Percent Effect,"30.3 µM, […]",36.34%
c1ccc(-c2nnc3ccc(N4CCC5(CCOC5)C4)nn23)cc1 (stereo not drawn),Percent Effect,"30.3 µM, […]",-7.106%
